In assay [1] the target is Rap guanine nucleotide exchange factor 3 (Homo sapiens) (UniProt O95398). The assay is described as follows: Confirmatory qHTS for agonist of cAMP-regulated guanine nucleotide exchange factor 3 (EPAC1) (AID 1645881).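 For activation: EPAC1 catalysed release of BODIPY-GDP from Rap1B seen as fluorescence loss; 100% = effect of cAMP agonist control.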 Note: nearly all actives have a fitted effect of over 75% in size. Note: potency is the fitted concentration of half-maximal effect.
Assay [2] has as its target Rap guanine nucleotide exchange factor 4 (Homo sapiens) (UniProt Q8WZA2). The assay is described as follows: Confirmatory qHTS for agonist of cAMP-regulated guanine nucleotide exchange factor 4 (EPAC2) (AID 1645884).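 Note: nucleotide exchange releases bodipy-GDP from Rap1 and this lowers its fluorescence; nearly all actives have a fitted effect of over 65% in size.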 Note: potency is the fitted concentration of half-maximal effect.
Assay [3] has the same target. The assay is described as follows: Confirmatory qHTS for antagonist of cAMP-regulated guanine nucleotide exchange factor 4 (EPAC2) (AID 1645885). Note: % is set by controls: 0 for no effect and ±100 for the full control effect; nearly all actives have a fitted effect of over 25% in size. For orientation: qHTS replaces the single test concentration by a dilution series.
Assay [4] has as its target Rap guanine nucleotide exchange factor 3 (Homo sapiens) (UniProt O95398). The assay is described as follows: Counterscreen qHTS for antagonist of cAMP-regulated guanine nucleotide exchange factor 3 (EPAC1) (AID 1645888).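 Note: fluorescence loss as bound BODIPY-GDP is released from Rap1B; % of control where 0% means no effect.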 A digest of the protocol: (§1)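 Rap1B–BODIPY-GDP (250 nM) with 50 uM GDP; compounds pin-transferred to 9.74 nM–152 uM final (activator) or from 7.32 nM upwards (inhibitor). Fluorescence Ex/Em 480/540 nm read at 5 and 30 min, then after adding cAMP or buffer, at room temperature.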

For assay [5] the target is unchanged. The assay is described as follows: Counterscreen qHTS for agonist of cAMP-regulated guanine nucleotide exchange factor 3 (EPAC1) (AID 1645889). For activation: % of control where 0% means no effect. Note: nearly all actives have a fitted effect of over 40% in size. Note: potency is the fitted concentration of half-maximal effect. A digest of the protocol: as §1
Assay [6] has as its target Glutathione peroxidase 1 (Homo sapiens) (UniProt P07203). Nature of the assay: Primary qHTS Assay for Inhibitors of Recombinant Selenoprotein Glutathione Peroxidase 1 (GPX1) (AID 1845191). Note: % is set by controls: 0 for no effect and ±100 for the full control effect; nearly all actives have a fitted effect of over 65% in size. The method, boiled down:
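GR-coupled readout: NADPH consumption tracked by fluorescence, ex 340/em 450 nm, at t=0 and after 15 min at RT. Final mix 10 nM GPX1, 1 mM GSH, 0.5 mM CHP, 0.5 mM NADPH, 100 nM GR, 0.01% BSA, following 30 min enzyme–compound preincubation.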

A short description of assay [7]: qHTS drug screen for cell cycle checkpoint inhibitors in PARPi-resistant BRCA-mutant ovarian cancer cell lines. (AID 1963452; calls by dose curve). Particulars: PEO1/OlaR viability, CellTiter-Glo luminescence, 96 h, stronger effect = lower value. A digest of the protocol: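 PEO1, PEO4 and PEO1/OlaR ovarian cancer cells, 600 per well, exposed 96 h at 37C to a dilution series. Viability read by CellTiter-Glo luminescence, normalized to DMSO and empty wells; activity summarized as Z-AUC.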

Assay [8] can be described thus: AP1 Signaling Pathway (AID 357; active = well fitted curve in either direction with a large enough effect, not every such curve was filed as active;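 note: ME-180 reporter cells stimulated with EGF at its EC50 level; % is set by controls: 0 for no effect and ±100 for the full control effect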). The method, boiled down: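 In this screen, ME-180 cells in Opti-MEM with 0.5% dialyzed FBS received EC50 EGF and compound titrations for 5 h. AP-1 reporter beta-lactamase was detected via CCF4 ratio, giving AC50 for positive and negative modulators.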
The target of assay [9] is Cytochrome P450 1A2 (Homo sapiens) (UniProt P05177). Nature of the assay: p450-cyp1a2 (AID 410; calls by dose curve; note: potency is the fitted concentration of half-maximal effect). A digest of the protocol:
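Luminescent demethylation readout: Luciferin-ME (100uM, equal to Km) turned over by 20nM CYP1A2 for 60 min at room temperature after NADPH regeneration addition, following 10 min compound preincubation. Normalization used 57 uM furafylline as full inhibition.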

A short description of assay [10]: NFAT Signaling Pathway (AID 444; active = well fitted curve in either direction with a large enough effect, not every such curve was filed as active;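 note: carbachol stimulus at about its EC50 of 1 µM final; % is set by controls: 0 for no effect and ±100 for the full control effect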). Particulars: Jurkat NFAT-bla M1, carbachol, beta-lactamase ratio, 5 h; at 17.2 µM (top of the series) unless noted. A digest of the protocol:
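Jurkat cells with NFAT-driven β-lactamase reporter and co-expressed M1 receptor, stimulated with carbachol (final 1 uM, ~EC50), compound titration, 5 h at 37 °C. CCF4 loaded 1 h at RT; 460/530 nm ratio gave %activity and AC50.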

Assay [11] in a line: Stat Signaling Pathway (AID 446; active = well fitted curve in either direction with a large enough effect, not every such curve was filed as active;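 note: ME-180 cervical cancer cells given 40 pM IL-6 alongside compound; SIE-controlled beta-lactamase reporter measured as 460/530 nm FRET emission ratio; % is set by controls: 0 for no effect and ±100 for the full control effect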). A digest of the protocol:
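Normalization used AC90 stimulation (300 pM IL-6) and AC90 inhibition (125 nM pan-JAK inhibitor at 40 pM IL-6). The underlying signal is SIE-driven beta-lactamase in ME-180 cells after 5 h IL-6 exposure with compound.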

In assay [12] the target is Glucocorticoid receptor (Homo sapiens) (UniProt P04150). Nature of the assay: GR-GFP Redistribution (AID 450;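 active = compounds whose dose series gives a full or clear partial fitted curve of increased nuclear translocation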; note: potency is the fitted concentration of half-maximal effect). Conditions: U2OS GR-GFP nuclear translocation, laser cytometry, 2 h.
For assay [13] the target is unchanged. The assay is described as follows: GR-EFC Redistribution (AID 451; calls by dose curve; note: potency is the fitted concentration of half-maximal effect). Conditions: CHO-K1 GR-EFC translocation, beta-gal luminescence, 2 h. A digest of the protocol:
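CHO-K1 cells expressing nuclear EA and GR-ED fragments of b-gal; compounds titrated up to 46 uM final, 2 h at 37 C. GR nuclear translocation read as complemented b-gal luminescence after 1 h RT detection.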

Assay [14] deals with Mitogen-activated protein kinase 10 (Mus musculus) (UniProt Q61831). Nature of the assay: JNK3 AlphaScreen Assay (AID 530; active = well fitted curve in either direction with a large enough effect, not every such curve was filed as active;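 note: kinase came from lysate of stimulated human HepG2 cells; signal reports phosphorylation of biotinylated GST-cJun 1-79 at Ser73 with 10 µM ATP; % is set by controls: 0 for no effect and ±100 for the full control effect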). A digest of the protocol: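 Activity was read by AlphaScreen after JNK3-containing HepG2 lysate (cytokine pre-activated) phosphorylated biotinylated GST-cJun with 10 uM ATP at room temperature. Phospho-Ser73 cJun antibody with Protein-A acceptor beads provided detection.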
(Bead proximity is the source of the signal in Alpha formats.)

The target of assay [15] is 3',5'-cyclic-AMP phosphodiesterase 4B (Homo sapiens) (UniProt Q07343). Nature of the assay: qHTS Assay for Inhibitors of PDE-IV (AID 607; active = well fitted activation curve with a large enough effect in the main read-out, with a control signal flat, not every such curve was filed as active; note: % of control where 0% means no effect). A digest of the protocol: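 HEK293 ACTOne cells with CNG channel (1000/well), endogenous PDE4; membrane potential dye, compounds up to 22.9 uM final. Fluorescence Ex 535/Em 590; RO 20-1724 (100 uM final) as reference.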
For assay [16], the target named is Cytochrome P450 3A4 (Homo sapiens) (UniProt P08684). The assay is described as follows: qHTS Assay for Activators of Cytochrome P450 3A4 (AID 885). Note: nearly all actives have a fitted effect of over 65% in size. The method, boiled down: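 Human CYP3A4 dealkylates Luciferin-PPXE to luciferin, which luciferase detection converts to light. Substrate was at its KM (25uM), buffer 200mM KPO4, reaction 60 min at RT.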
The target of assay [17] is Ubiquitin carboxyl-terminal hydrolase 1 (Homo sapiens) (UniProt O94782). The assay is described as follows: Inhibitors of USP1/UAF1: Pilot qHTS (AID 504865).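 Note: rhodamine fluorescence freed from ubiquitin-rhodamine substrate followed over time; top concentration of the series differs between compounds; % is set by controls: 0 for no effect and ±100 for the full control effect; nearly all actives have a fitted effect of over 35% in size.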 The method, boiled down: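 Deubiquitinase activity followed as kinetic rhodamine fluorescence release from 150 nM Ub-Rho. 1 nM USP1/UAF1 with compound, after 15 min room-temperature preincubation, in HEPES pH 7.8 buffer containing TCEP, EDTA, BSA and Tween-20.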

Results filed as inconclusive are left out. Active and inactive are the calls of the source. Unless noted, calls come from the whole dose curve; as a rule, active = well fitted curve in the direction sought with a large enough effect; inconclusive = small, poorly fitted or top-dose-only effect, or another doubt; inactive = no such curve, though single readings can be large; an effect the other way counts as inactive or inconclusive.

From PubChem BioAssay (NCATS) come the findings set out here.

Sequence of Rap guanine nucleotide exchange factor 3 (Homo sapiens) (O95398 whole entry, looked up): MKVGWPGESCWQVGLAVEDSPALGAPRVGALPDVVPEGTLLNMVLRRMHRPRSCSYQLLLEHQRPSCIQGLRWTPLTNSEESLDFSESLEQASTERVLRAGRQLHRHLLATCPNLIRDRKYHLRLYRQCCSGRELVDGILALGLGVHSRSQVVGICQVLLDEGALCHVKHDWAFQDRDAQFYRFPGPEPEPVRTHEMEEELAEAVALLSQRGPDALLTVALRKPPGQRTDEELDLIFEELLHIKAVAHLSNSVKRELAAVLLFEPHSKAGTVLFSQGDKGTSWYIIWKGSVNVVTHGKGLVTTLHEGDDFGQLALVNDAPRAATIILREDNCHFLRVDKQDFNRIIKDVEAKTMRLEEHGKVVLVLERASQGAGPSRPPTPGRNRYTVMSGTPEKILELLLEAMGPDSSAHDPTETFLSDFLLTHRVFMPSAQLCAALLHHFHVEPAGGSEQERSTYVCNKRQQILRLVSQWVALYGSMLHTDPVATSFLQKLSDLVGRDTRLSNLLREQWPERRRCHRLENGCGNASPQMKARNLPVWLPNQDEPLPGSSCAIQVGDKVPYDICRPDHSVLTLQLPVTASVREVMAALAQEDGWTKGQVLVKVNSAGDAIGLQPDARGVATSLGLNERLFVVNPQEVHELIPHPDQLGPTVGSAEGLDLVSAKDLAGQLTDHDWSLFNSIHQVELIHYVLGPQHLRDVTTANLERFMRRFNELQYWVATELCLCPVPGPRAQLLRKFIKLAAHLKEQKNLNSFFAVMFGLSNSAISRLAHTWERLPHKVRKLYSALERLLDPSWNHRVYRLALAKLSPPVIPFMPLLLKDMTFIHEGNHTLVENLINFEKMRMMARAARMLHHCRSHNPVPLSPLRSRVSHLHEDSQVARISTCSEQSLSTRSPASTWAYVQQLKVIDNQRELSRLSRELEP
Sequence of Rap guanine nucleotide exchange factor 4 (Homo sapiens) (Q8WZA2 whole entry, looked up): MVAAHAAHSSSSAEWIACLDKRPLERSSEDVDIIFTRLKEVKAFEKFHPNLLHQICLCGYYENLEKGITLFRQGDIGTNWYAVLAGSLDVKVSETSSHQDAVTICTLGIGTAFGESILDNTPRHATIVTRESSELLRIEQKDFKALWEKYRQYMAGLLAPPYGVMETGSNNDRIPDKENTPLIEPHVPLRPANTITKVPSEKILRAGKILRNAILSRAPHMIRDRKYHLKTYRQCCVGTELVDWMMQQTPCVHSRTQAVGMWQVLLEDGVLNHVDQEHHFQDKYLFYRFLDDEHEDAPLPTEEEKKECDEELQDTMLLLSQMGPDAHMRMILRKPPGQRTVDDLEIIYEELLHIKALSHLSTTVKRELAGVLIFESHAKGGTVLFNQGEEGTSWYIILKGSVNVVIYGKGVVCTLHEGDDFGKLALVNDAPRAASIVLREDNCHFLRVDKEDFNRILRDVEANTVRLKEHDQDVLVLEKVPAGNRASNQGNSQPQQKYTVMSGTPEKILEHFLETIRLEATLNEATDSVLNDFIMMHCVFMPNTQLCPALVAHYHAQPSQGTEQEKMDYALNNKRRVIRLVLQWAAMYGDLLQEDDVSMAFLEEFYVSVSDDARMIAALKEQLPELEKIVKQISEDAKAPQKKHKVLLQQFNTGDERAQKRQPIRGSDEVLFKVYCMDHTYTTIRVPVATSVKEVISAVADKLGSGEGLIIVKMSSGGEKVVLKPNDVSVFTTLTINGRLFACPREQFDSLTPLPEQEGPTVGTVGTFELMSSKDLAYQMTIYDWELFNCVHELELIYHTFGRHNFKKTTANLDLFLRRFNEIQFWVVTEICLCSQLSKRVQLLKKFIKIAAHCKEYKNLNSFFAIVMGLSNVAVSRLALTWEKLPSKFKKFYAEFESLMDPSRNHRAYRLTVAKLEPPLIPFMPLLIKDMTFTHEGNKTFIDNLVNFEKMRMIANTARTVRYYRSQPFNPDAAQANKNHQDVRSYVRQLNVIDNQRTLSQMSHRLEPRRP
Sequence of Glucocorticoid receptor (Homo sapiens) (P04150 whole entry, looked up): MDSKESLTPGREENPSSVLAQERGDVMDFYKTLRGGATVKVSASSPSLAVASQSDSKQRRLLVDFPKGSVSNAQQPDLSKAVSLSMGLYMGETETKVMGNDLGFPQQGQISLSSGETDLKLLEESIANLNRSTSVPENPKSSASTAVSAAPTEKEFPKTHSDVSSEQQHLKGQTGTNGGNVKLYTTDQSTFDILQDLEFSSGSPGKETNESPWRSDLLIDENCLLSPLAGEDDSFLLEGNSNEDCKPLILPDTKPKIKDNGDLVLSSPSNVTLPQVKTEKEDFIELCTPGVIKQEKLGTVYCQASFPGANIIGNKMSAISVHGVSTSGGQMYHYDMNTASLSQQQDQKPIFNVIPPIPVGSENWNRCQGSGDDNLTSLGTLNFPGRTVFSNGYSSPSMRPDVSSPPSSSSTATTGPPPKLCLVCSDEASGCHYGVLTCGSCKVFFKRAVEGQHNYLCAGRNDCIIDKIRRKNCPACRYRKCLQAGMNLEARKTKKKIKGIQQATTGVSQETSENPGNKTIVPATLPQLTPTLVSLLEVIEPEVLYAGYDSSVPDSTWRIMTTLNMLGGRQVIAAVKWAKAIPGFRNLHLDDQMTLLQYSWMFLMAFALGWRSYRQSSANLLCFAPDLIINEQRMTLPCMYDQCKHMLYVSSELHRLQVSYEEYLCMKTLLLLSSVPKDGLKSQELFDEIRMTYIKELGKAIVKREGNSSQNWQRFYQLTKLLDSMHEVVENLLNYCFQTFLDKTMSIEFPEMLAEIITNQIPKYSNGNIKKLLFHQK
Sequence of 3',5'-cyclic-AMP phosphodiesterase 4B (Homo sapiens) (Q07343 whole entry, looked up): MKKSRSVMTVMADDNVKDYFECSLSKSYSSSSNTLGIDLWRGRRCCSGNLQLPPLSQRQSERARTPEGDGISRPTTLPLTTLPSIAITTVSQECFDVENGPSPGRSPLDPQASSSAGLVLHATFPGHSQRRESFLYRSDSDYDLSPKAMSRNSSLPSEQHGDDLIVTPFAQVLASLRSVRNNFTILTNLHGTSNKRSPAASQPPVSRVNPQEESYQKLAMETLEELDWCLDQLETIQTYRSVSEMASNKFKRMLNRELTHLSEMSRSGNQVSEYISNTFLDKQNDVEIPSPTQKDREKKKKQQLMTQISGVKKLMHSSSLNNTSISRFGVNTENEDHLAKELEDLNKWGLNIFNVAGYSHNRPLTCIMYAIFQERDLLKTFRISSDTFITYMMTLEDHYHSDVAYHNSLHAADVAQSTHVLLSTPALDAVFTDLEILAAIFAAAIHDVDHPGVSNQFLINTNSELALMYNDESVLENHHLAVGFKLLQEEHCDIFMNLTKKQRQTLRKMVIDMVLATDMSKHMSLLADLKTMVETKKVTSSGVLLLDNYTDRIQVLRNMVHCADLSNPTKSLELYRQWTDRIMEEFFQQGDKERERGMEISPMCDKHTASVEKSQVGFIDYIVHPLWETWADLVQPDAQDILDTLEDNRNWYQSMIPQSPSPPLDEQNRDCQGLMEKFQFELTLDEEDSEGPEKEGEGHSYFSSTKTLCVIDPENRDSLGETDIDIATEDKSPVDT
Sequence of Cytochrome P450 1A2 (Homo sapiens) (P05177 whole entry, looked up): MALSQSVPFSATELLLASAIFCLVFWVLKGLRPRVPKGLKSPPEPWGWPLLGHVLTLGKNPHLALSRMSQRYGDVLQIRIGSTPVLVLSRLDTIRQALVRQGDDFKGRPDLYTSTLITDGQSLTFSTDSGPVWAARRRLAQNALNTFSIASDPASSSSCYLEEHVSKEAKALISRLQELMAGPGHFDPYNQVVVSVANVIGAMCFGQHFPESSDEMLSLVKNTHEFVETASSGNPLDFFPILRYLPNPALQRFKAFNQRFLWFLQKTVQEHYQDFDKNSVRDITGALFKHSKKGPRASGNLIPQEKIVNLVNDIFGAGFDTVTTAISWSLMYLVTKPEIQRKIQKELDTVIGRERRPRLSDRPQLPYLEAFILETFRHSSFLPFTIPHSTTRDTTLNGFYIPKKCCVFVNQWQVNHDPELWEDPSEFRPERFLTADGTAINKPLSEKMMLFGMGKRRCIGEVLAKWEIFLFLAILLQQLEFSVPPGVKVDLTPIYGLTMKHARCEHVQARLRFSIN
Sequence of Cytochrome P450 3A4 (Homo sapiens) (P08684 whole entry, looked up): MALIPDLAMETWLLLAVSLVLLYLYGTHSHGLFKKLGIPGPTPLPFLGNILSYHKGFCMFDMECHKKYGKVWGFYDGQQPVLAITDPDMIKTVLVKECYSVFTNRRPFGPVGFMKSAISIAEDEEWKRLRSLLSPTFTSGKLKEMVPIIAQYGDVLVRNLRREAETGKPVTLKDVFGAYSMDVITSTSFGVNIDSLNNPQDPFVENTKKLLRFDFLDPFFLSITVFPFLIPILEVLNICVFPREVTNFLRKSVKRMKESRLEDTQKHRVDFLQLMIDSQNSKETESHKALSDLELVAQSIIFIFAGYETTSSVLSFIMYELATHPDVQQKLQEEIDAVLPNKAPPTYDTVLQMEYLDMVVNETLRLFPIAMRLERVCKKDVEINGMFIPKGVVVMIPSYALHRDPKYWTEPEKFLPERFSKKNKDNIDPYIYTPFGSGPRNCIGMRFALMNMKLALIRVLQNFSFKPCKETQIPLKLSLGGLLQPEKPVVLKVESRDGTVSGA
Sequence of Glutathione peroxidase 1 (Homo sapiens) (P07203 whole entry, looked up): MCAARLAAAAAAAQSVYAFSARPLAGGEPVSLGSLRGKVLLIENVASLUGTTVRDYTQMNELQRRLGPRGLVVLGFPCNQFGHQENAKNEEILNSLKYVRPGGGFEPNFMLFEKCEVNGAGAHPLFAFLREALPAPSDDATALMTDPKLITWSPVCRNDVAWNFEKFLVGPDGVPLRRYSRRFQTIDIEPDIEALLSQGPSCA

Take `COc1ccccc1/C=C/C=C1\Oc2c(ccc(O)c2CN(C)C)C1=O`: the Potency in assay [1] is 89.1 µM (active); in assay [2], 112 µM (active); in assay [5], 63.1 µM (active). Moreover, the Potency entry in assay [3] and in assay [4] was “inactive” each time.
Turning to `Cc1nc(-c2cccc(NC(=O)Cc3ccccc3)c2)cs1`, the Potency result in assay [1] and in assay [3] was “inactive” throughout. Besides, the activation was 1.14% [at 17.1 µM, percent relative to cAMP agonist control] (inactive) in [2] and 2.08% [at 30.8 µM] (inactive) in assay [5]. Further, the activity change, negative = inhibition in assay [4] is -17.6% [at 30.8 µM] (inactive).
`CCc1ccc2nc(Nc3cc(Cc4ccccc4)nc(NC4CCC(O)CC4)n3)sc2c1` (centres undefined): the Potency entry in assay [6] is “inactive”. The results for the Z-AUC in assay [7], in [7] (measured here: PEO1 parental Z-AUC) and in assay [7] (measured here: PEO4 Z-AUC) were -0.86 (inactive), -0.737 and -0.703, respectively.
Regarding `C#C[C@]1(O)CC[C@@H]2[C@H]3CCc4cc(OC)ccc4[C@@H]3CC[C@@]21C`, the compound was classed as inactive in assay [8], in [11] and in assay [15]. In addition, the figures for the Potency in [9], in [12] and in assay [13] were 0.501 µM (active), > 20.6 µM (inactive) and > 20.6 µM (inactive), respectively. In addition, in assay [10], the activity change, negative = inhibition is -23.4% (inactive). Besides, the Potency entry in [14], in [16] and in assay [17] was “inactive” throughout.
